Measured values as given in PubChem BioAssay AID1704 (The Scripps Research Institute Molecular Screening Center, 2009).
Some of the results follow. Active and inactive are the calls of the source.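 Rule for the calls: active = inhibition above the mean of stimulated solvent-only control wells plus 3 SD (cut at about 22% in these data); inactive = the rest.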

Experiment: blockers of isoproterenol-driven CNG channel signal – cell-based, HEK293-CNG parental, membrane potential fluorescence, Y1 set, counter-screen for NPY-Y1 potentiator/agonist project (AID 1704);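 note: 0% = isoproterenol-stimulated DMSO wells and 100% = unstimulated DMSO wells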
Settings: isoproterenol cAMP, at 3.6 µM, active compounds read high

Row | Structure (SMILES) | inhibition
1 | CSC1=NP(=S)(SC)N(C)c2nc3n(c21)CCC3 (configuration not stated) | 3.97% (inactive)
2 | Cc1nn(Cc2ccccc2Cl)c(Cl)c1C(=O)OC(C(=O)NC(N)=O)C(C)C (configuration not stated) | 43.1% (active)
